Active and inactive are the calls of the source. The calls were made as follows: active = hit-call score of the fitted dose curve at least 0.9, where 1 is the maximum; inactive = score below 0.9.
Assays:
[1] = read-out: Tissue Factor, F3 (gene 2152); assay: BSK_CASM3C_TissueFactor: BioMAP Diversity Plus: CASM3C Assay for Tissue Factor Biomarker Activity (AID 2283052); conditions: primary human coronary artery smooth muscle cells; actives raise or lower the signal;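 also: cell surface tissue factor protein level read by ELISA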
[2] = read-out: Interferon-gamma inducible Protein 10 (IP10), CXCL10 (gene 3627); assay: BSK_hDFCGF_IP10: BioMAP Diversity Plus: hDFCGF Assay for Interferon-gamma inducible Protein 10 (IP10) Biomarker Activity (AID 2283053); conditions: primary human foreskin fibroblasts; actives raise or lower the signal
Summary of the method: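 Primary human foreskin fibroblasts exposed to chemicals for 24 h. IP-10 measured by ELISA; changes fitted bidirectionally against DMSO baseline.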

[3] = read-out: Urokinase-type plasminogen activator receptor (uPAR), PLAUR (gene 5329); assay: BSK_CASM3C_uPAR: BioMAP Diversity Plus: CASM3C Assay for Urokinase-type plasminogen activator receptor (uPAR) Biomarker Activity (AID 2283054); conditions: primary human coronary artery smooth muscle cells; actives raise or lower the signal;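 also: cell-surface uPAR protein level quantified by ELISA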
[4] = read-out: Vascular cell adhesion molecule 1 (VCAM1), VCAM1 (gene 7412); assay: BSK_CASM3C_VCAM1: BioMAP Diversity Plus: CASM3C Assay for Vascular cell adhesion molecule 1 (VCAM1) Biomarker Activity (AID 2283055); conditions: primary human coronary artery smooth muscle cells; actives raise or lower the signal;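 also: VCAM-1 protein level quantified by ELISA on the cells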
[5] = read-out: Collagen III, COL3A1 (gene 1281); assay: BSK_hDFCGF_CollagenIII: BioMAP Diversity Plus: hDFCGF Assay for Collagen III Biomarker Activity (AID 2283056); conditions: primary human foreskin fibroblasts; actives raise or lower the signal
Summary of the method: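 Human foreskin fibroblast primary cultures sampled 24 h after dosing; Collagen III quantified by ELISA. Signal fitted bidirectionally against DMSO baseline.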

[6] = read-out: Epidermal growth factor receptor (EGFR), EGFR (gene 1956); assay: BSK_hDFCGF_EGFR: BioMAP Diversity Plus: hDFCGF Assay for Epidermal growth factor receptor (EGFR) Biomarker Activity (AID 2283057); conditions: primary human foreskin fibroblasts; actives raise or lower the signal
Summary of the method: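 Primary human foreskin fibroblasts (hDFCGF system), sampled 24 h after dosing; EGFR quantified by ELISA. Bidirectional fit relative to DMSO baseline; SRB total-protein staining in parallel cultures for cytotoxicity.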

[7] = read-out: Interleukin-8 (IL8), CXCL8 (gene 3576); assay: BSK_hDFCGF_IL8: BioMAP Diversity Plus: hDFCGF Assay for Interleukin-8 (IL8) Biomarker Activity (AID 2283058); conditions: primary human foreskin fibroblasts; actives raise or lower the signal
Summary of the method: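 Primary human foreskin fibroblasts (hDFCGF system) dosed with chemical; IL-8 measured by ELISA 24 hours later. Bidirectional curve fitting relative to DMSO baseline; cytotoxicity tracked in parallel cultures by SRB total protein staining.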

[8] = BSK_hDFCGF_Proliferation: Cell Proliferation Assessment in the BioMAP Diversity Plus: hDFCGF Assay (AID 2283059); conditions: primary human foreskin fibroblasts;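 also: curves fitted for both rise and fall of signal versus DMSO baseline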
Summary of the method: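 Steps: dose primary human dermal fibroblasts (foreskin); […] fix in 10% TCA; stain with 0.1% SRB; read 560 nm; fit gain or loss of signal against DMSO.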

[9] = read-out: Macrophage colony-stimulating factor (MCSF), CSF1 (gene 1435); assay: BSK_hDFCGF_MCSF: BioMAP Diversity Plus: hDFCGF Assay for Macrophage colony-stimulating factor (MCSF) Biomarker Activity (AID 2283060); conditions: primary human foreskin fibroblasts; actives raise or lower the signal
Summary of the method: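 Human foreskin fibroblast primary cultures; M-CSF measured by ELISA 24 hours after chemical dosing. Bidirectional fitting relative to DMSO, with overt cytotoxicity tracked by parallel SRB total-protein staining (0.1% SRB, 10% TCA fixation, 560 nm).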

[10] = BSK_hDFCGF_SRB: Viability Assessment in the BioMAP Diversity Plus: hDFCGF Assay (AID 2283061); conditions: primary human foreskin fibroblasts;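 also: cells exposed to compound for 24 h before the read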
Summary of the method: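 Human foreskin fibroblasts in 96-well plates were treated 24 h. Total protein was measured by 0.1% SRB staining after 10% TCA fixation, read at 560 nm. Data were fitted bidirectionally against DMSO.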

[11] = read-out: Monokine induced gamma interferon (MIG), CXCL9 (gene 4283); assay: BSK_hDFCGF_MIG: BioMAP Diversity Plus: hDFCGF Assay for Monokine induced gamma interferon (MIG) Biomarker Activity (AID 2283063); conditions: primary human foreskin fibroblasts; actives raise or lower the signal
Summary of the method: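 MIG/CXCL9 measured by ELISA 24 h after dosing primary human skin fibroblasts. Activity fitted in both directions against DMSO controls. Cytotoxicity was checked in parallel cultures by SRB staining read at 560 nm.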

[12] = read-out: Matrix Metallopeptidase 1 (MMP1), MMP1 (gene 4312); assay: BSK_hDFCGF_MMP1: BioMAP Diversity Plus: hDFCGF Assay for Matrix Metallopeptidase 1 (MMP1) Biomarker Activity (AID 2283064); conditions: primary human foreskin fibroblasts; actives raise or lower the signal
Summary of the method: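 Primary human foreskin fibroblasts in the hDFCGF system were dosed with test chemical, and MMP1 was measured by ELISA 24 h later. Values come from bidirectional curve fitting against the DMSO baseline.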

[13] = read-out: Vascular cell adhesion molecule 1 (VCAM1), VCAM1 (gene 7412); assay: BSK_hDFCGF_VCAM1: BioMAP Diversity Plus: hDFCGF Assay for Vascular cell adhesion molecule 1 (VCAM1) Biomarker Activity (AID 2283065); conditions: primary human foreskin fibroblasts; actives raise or lower the signal;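 as to AC50: VCAM-1 protein level quantified by ELISA after 24 h chemical exposure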
Summary of the method: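 Human foreskin fibroblast primary cells dosed with chemical, VCAM-1 measured by ELISA at 24 h. Bidirectional curve fitting relative to DMSO as negative control/baseline.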

[14] = read-out: Plasminogen activator inhibitor-1 (PAI1), SERPINE1 (gene 5054); assay: BSK_hDFCGF_PAI1: BioMAP Diversity Plus: hDFCGF Assay for Plasminogen activator inhibitor-1 (PAI1) Biomarker Activity (AID 2283066); conditions: primary human foreskin fibroblasts; actives raise or lower the signal
Summary of the method: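 Human foreskin fibroblast primary cells, 24 h chemical exposure; PAI-1 measured by ELISA. Bidirectional fitting relative to DMSO; parallel cultures stained with SRB for total protein to flag overt cytotoxicity.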

[15] = read-out: Intercellular Adhesion Molecule 1 (ICAM1), ICAM1 (gene 3383); assay: BSK_KF3CT_ICAM1: BioMAP Diversity Plus: KF3CT Assay for Intercellular Adhesion Molecule 1 (ICAM1) Biomarker Activity (AID 2283067); conditions: primary human keratinocytes with fibroblasts; actives raise or lower the signal
Summary of the method: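 Human keratinocyte–foreskin fibroblast co-culture was treated for 24 h. Cell-surface ICAM-1 was quantified by ELISA, fitted bidirectionally relative to DMSO. Cytotoxicity was checked in parallel cultures by SRB total-protein staining.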

[16] = read-out: Interferon-gamma inducible Protein 10 (IP10), CXCL10 (gene 3627); assay: BSK_KF3CT_IP10: BioMAP Diversity Plus: KF3CT Assay for Interferon-gamma inducible Protein 10 (IP10) Biomarker Activity (AID 2283068); conditions: primary human keratinocytes with fibroblasts; actives raise or lower the signal
Summary of the method: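 KF3CT co-culture (keratinocytes + foreskin fibroblasts), 24 h compound, IP-10 by ELISA; bidirectional fit vs DMSO baseline.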

[17] = BSK_KF3CT_SRB: Viability Assessment in the BioMAP Diversity Plus: KF3CT Assay (AID 2283069); conditions: primary human keratinocytes with fibroblasts;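 also: total protein by sulforhodamine B staining as a cytotoxicity measure; read 24 h after compound addition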
Summary of the method: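 Human primary keratinocyte plus foreskin fibroblast co-culture exposed to chemicals for 24 h. Total protein measured by 0.1% sulforhodamine B staining after 10% TCA fixation, read at 560 nm; bidirectional fitting versus DMSO baseline.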

[18] = read-out: Interleukin-1 alpha (IL1a), IL1A (gene 3552); assay: BSK_KF3CT_IL1a: BioMAP Diversity Plus: KF3CT Assay for Interleukin-1 alpha (IL1a) Biomarker Activity (AID 2283070); conditions: primary human keratinocytes with fibroblasts; actives raise or lower the signal
Summary of the method: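 Human keratinocyte plus foreskin fibroblast primary co-culture, sampled 24 h after chemical dosing. IL-1a measured by ELISA; responses fitted bidirectionally against DMSO baseline (negative control), so gain or loss of signal both count.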

[19] = read-out: TIMP metallopeptidase inhibitor 2 (TIMP2), TIMP2 (gene 7077); assay: BSK_KF3CT_TIMP2: BioMAP Diversity Plus: KF3CT Assay for TIMP metallopeptidase inhibitor 2 (TIMP2) Biomarker Activity (AID 2283071); conditions: primary human keratinocytes with fibroblasts; actives raise or lower the signal
Summary of the method: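 Co-culture of human primary keratinocytes and foreskin fibroblasts, measured 24 h after chemical dosing. TIMP-2 quantified by ELISA and fitted in both directions relative to DMSO. Cytotoxicity checked in parallel cultures by SRB total-protein staining.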

Measured: AC50

O=C1OC[C@H](Cc2cccc(O)c2)[C@H]1Cc1cccc(O)c1
inactive: [1] | [2] | [3] | [4] | [5] | [6] | [7] | [8] | [9] | [10] | [11] | [12] | [13] | [14] | [15] | [16] | [17] | [18] | [19]

CN(c1nccc(=O)[nH]1)C1CCN(c2nc3ccccc3n2Cc2ccc(F)cc2)CC1
inactive: [1] | [2] | [3] | [4] | [5] | [6] | [7] | [8] | [9] | [10] | [11] | [12] | [13] | [14] | [15] | [16] | [17] | [18] | [19]

CCC(C)c1cc([N+](=O)[O-])cc([N+](=O)[O-])c1OC(=O)OC(C)C (centres undefined)
active: [1] 12.1 µM | [2] 8.25 µM | [3] 24.3 µM | [4] 32.1 µM | [5] 6.86 µM | [7] 13.4 µM | [8] 4.37 µM | [9] 6.2 µM | [10] 9.55 µM | [11] 9.32 µM | [12] 11 µM | [13] 7.79 µM | [14] 4.79 µM | [15] 9.58 µM | [16] 5.26 µM | [17] 25.3 µM | [18] 20 µM | [19] 20 µM
inactive: [6]

C=C(C)C(=O)OCCOCCOCCOCCOC(=O)C(=C)C
inactive: [1] | [2] | [3] | [4] | [5] | [6] | [7] | [8] | [9] | [10] | [11] | [12] | [13] | [14] | [15] | [16] | [17] | [18] | [19]

CC1(C)C2=CCCC(C)(C)[C@]23CC[C@H]1C3
inactive: [6] | [7] | [11] | [12] | [15] | [16] | [17] | [18]
active: [1] 30.9 µM | [2] 34.9 µM | [3] 20 µM | [4] 30.8 µM | [5] 20 µM | [8] 8.84 µM | [9] 30.2 µM | [10] 31.9 µM | [13] 32.9 µM | [14] 32.9 µM | [19] 30.2 µM

c1ccc2cc(Nc3ccc(Nc4ccc5ccccc5c4)cc3)ccc2c1
inactive: [1] | [2] | [3] | [4] | [5] | [6] | [7] | [8] | [9] | [10] | [11] | [12] | [13] | [14] | [15] | [16] | [17] | [18] | [19]
